Screening data: PubChem BioAssay, National Center for Advancing Translational Sciences (NCATS)
In the library only some 19% were active in any assay of this set; here they are far more common.
HT1080-NT tox – kills 2HG-producing HT-1080-NT fibrosarcoma cells; HT-1080-NT fibrosarcoma viability, CellTiter-Glo ATP luminescence, 48 h; Potency, µM (highest dose often 46.1 µM), for inactives: at the highest dose activity, negative = less viability, actives largely listed as cytotoxic; hit rate 1.6% among 360,000; AID 686970;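 further: NT is the 2HG producing partner of a matched IDH1 knockdown line; 0% = DMSO-treated cells and -100% = media-only wells without cells; nearly all actives have a fitted effect of over 55% in size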
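A 48-hour cytotoxicity screen used HT-1080-NT cells plated 2 hours before compound delivery. ATP-based CellTiter-Glo luminescence measured viability, normalized to DMSO and no-cell controls.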
KB-V1 MDR tox – kills drug-selected multidrug resistant KB-V1 cells; KB-V1 MDR cells viability, CellTiter-Glo, 72 h; Potency, µM (top dose mostly 46.1 µM), actives largely listed as cytotoxic; hit rate 3.4% among 400,000; AID 1347076; further: nearly all actives have a fitted effect of over 60% in size
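In this primary screen, KB-V1 cells overexpressing P-gp are incubated with library compounds (lowest to highest concentration) for 72 h at 37 degrees C before a luminescent ATP viability read.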
TDP1 cell noCPT – qHTS for Inhibitors of human tyrosyl-DNA phosphodiesterase 1 (TDP1): qHTS in cells in absence of CPT; AID 686978, 2013; hit rate 15% among 420,000; Potency, µM (doses to about 46.2 µM), for the others: at the top dose activity change, negative = growth inhibition, usual class: inhibitors; DT40 Tdp1-/- hTDP1 cells, no CPT, ATP luminescence, 48 h; further: nearly all actives have a fitted effect of over 55% in size
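DT40 Tdp1-/-;hTDP1 cells, no CPT (DMSO vehicle only), 400 cells/well; compounds pin-transferred; ≥48 hr, 37 °C; CellTiter-Glo 30 min RT dark, luminescence read.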
KB-3-1 tox – KB-3-1 parental cell cytotoxicity. Potency, µM (top dose mostly 46.1 µM), hits mostly cytotoxic. KB-3-1 viability, CellTiter-Glo ATP luminescence, 72 h. hit rate 1.4% among 400,000; further: nearly all actives have a fitted effect of over 60% in size
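KB-3-1 parental drug-naive adenocarcinoma cells in DMEM/10% FBS, incubated 72 h at 37 C with pin-transferred compounds across a concentration series. Viability by CellTiter-Glo luminescence; concentration-response curves fitted after normalization.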
HT1080 IDH1KD tx – toxicity to HT-1080 IDH1 knockdown cells (counter line); HT-1080 IDH1 knockdown viability, ATP luminescence, 48 h; Potency, µM (highest dose often 46.1 µM), for inactives: at the top dose activity, negative = toxicity, usual class: cytotoxic; hit rate 2% among 360,000; AID 686971;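 further: 0% = DMSO wells and -100% = cell-free medium wells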
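IDH1KD HT-1080 cells, 750/well, RPMI + 5% FBS; compound pinned after 2 h settling; 48 h, 37 °C; CellTiter-Glo luminescence; % activity normalised to DMSO and no-cell wells; curves fitted, classed by r2 and efficacy.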
DT40 TDP1 CPT – DT40-hTDP1 cell growth loss with CPT. chicken DT40 Tdp1-/-;hTDP1 cells + 20 nM CPT, ATP luminescence, 48 h. Potency, µM (top dose mostly 46.2 µM), for inactives: top-dose activity change, negative = growth inhibition, actives largely listed as inhibitors. hit rate 12% among 420,000. AID 686979; further: nearly all actives have a fitted effect of over 55% in size
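Chicken DT40 Tdp1-/- cells stably complemented with human TDP1 were seeded at 400 cells/well in medium containing 20 nM camptothecin, exposed to pin-transferred compounds, and grown at 37 °C for at least 48 hr. Viability was read as ATP luminescence.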
Starred values were filed as active, the others as inactive; i = inactive; ? = inconclusive; · = not tested or not shown; [ ] = another dose, or the depositor's remark. The call rests on the fitted dose curve; in most records, active means well fitted curve in the direction sought with a large enough effect; inconclusive means small, poorly fitted or top-dose-only effect, or another doubt; inactive means no such curve, though single readings can be large; an effect the other way counts as inactive or inconclusive. Unless noted, on the % scale 0 is the no-effect control and ±100 the full control effect; potency means the concentration at half of the fitted maximal effect.

SMILES	HT1080-NT tox	KB-V1 MDR tox	TDP1 cell noCPT	KB-3-1 tox	HT1080 IDH1KD tx	DT40 TDP1 CPT
Cc1ccc(NC(=O)CSc2nc3ccccc3c(=O)n2CCCN2CCCCC2)cc1Cl	23.1µM*	?	20.6µM*	i	?	20.6µM*
O=C1C=C(c2ccc3c(c2)oc2ccccc23)C[C@@H](c2ccc(Cl)cc2)C1	12.0%	i	?	i	18.7%	?
CN(C)S(=O)(=O)N1CCN(CC(O)COc2ccc3cc(Br)ccc3c2)CC1 (configuration not stated)	?	?	8.2µM*	?	-29.8%	14.6µM*
CCC(C)NC(=O)C1c2ccccc2C(=O)N(c2ccc(OC)cc2)C1c1ccc(OC)cc1 (configuration not stated)	2.0%	i	20.6µM*	i	-7.8%	?
Cc1cc(Nc2ccc(Br)c(C)c2)n2nc(-c3ccco3)nc2n1	·	?	20.6µM*	i	·	?
COc1cc(OC)c2c(-c3cccc(-c4cccc(C)c4)c3)cc(=O)oc2c1	?	i	3.66µM*	i	5.8µM*	4.11µM*
CC(=O)NC1CCCC1C#N (configuration not stated)	·	i	-6.4%	?	·	-3.0%
CCO[C@@H]1OC(C(=O)NCc2nc3ccccc3[nH]2)=C[C@H](C(C)(C)C)[C@H]1CCCO	3.26µM*	i	1.16µM*	1.3µM*	3.26µM*	1.3µM*
CCN1C[C@@H]2[C@@H]3C(=O)N(Cc4ccccc4)C(=O)[C@@H]3[C@](CC)(C(=O)OC)N2C1=NCc1ccccc1	5.7%	i	-17.3%	i	8.4%	1.1%
C[C@@]12C(=O)Nc3ccc(Cl)cc3C(=O)N1[C@H]1c3cc(Br)ccc3OC[C@@H]1[C@@H]2c1ccccc1	-23.9%	i	?	i	-13.9%	23.1µM*
COc1ccc(NC(=O)CCCC2CCCCC2)cc1S(=O)(=O)N1CCCCC1	-10.9%	9.2µM*	?	?	-20.9%	?
Cc1cc2c(=O)c(C(=O)c3ccncc3)cn(CC(=O)Nc3cccc(C)c3C)c2cc1C	·	·	-15.8%	·	·	-22.8%
CCN(CC)CCNC(=O)C1CCCN(c2nnc(C)c3c(C)n(-c4ccc(Cl)cc4)nc23)C1 (configuration not stated)	·	?	?	i	·	?
C=CCOn1c(=O)c(-c2cccs2)[n+]([O-])c2ccccc21	-3.7%	?	?	i	-6.8%	23.1µM*
OCC[C@H]1C[C@H](O)[C@@H](O)[C@]2(OCCc3ccccc32)O1	6.3%	?	-16.6%	i	0.8%	-1.6%
COc1cc(NS(=O)(=O)c2ccc(NC(=O)c3ccc(OC)c(Br)c3)cc2)nc(OC)n1	·	i	-10.5%	i	·	5.2%
Cc1ccc(OCCn2cc(/C=C(\C#N)C(=O)NCC3CCCO3)c3ccccc32)cc1C (configuration not stated)	-5.8%	?	7.31µM*	i	9.0%	13µM*
O=C(COc1ccc([N+](=O)[O-])cc1)NNC(=O)C1COc2ccccc2O1 (configuration not stated)	4.4%	i	-18.7%	i	6.8%	-2.6%
CC1=NN(c2ccccc2)C(=O)/C1=C\c1ccc(Oc2ccc([N+](=O)[O-])cc2[N+](=O)[O-])cc1	20.6µM*	i	?	i	10.3µM*	?
COc1ccc(-c2cc(C(F)(F)F)nc(SCC(=O)Nc3ccc(O)cc3)n2)cc1OC	·	i	·	i	·	·
COc1ccccc1CNC(=O)c1cnn(-c2nccc(-c3cccs3)n2)c1C	·	·	?	·	·	18.4µM*
COc1ccccc1-c1nc(-c2ccccc2)nc(N2CCN(C)CC2)c1C#N	16.4µM*	i	?	?	20.6µM*	-17.4%
COc1ccc(C)cc1Nc1ncnc2c1c(-c1ccccc1)cn2-c1ccc(C)cc1	·	·	-21.6%	·	·	0.7%
CCOc1ccc(N/C=C/C(=O)c2ccc(OC)cc2)cc1	0.1%	?	-19.1%	i	-0.8%	?
COc1ccc(CNS(=O)(=O)NCc2ccccc2)cc1	1.1%	i	-16.2%	i	3.1%	-9.9%
CC1=C(C(=O)NCc2ccc(Cl)cc2)C2(CCCCCC2)OC1=O	·	i	-28.8%	i	·	?
